# Source: PubChem BioAssay (EPA / NIEHS)
# The source made the active and inactive calls. The calls were made as follows: active = hit-call score of the fitted dose curve at least 0.9, where 1 is the maximum; inactive = score below 0.9.
# How the values were obtained:
# [1] = CCTE_Padilla_ZF_Score.Edema: CCTE's 144 Hour Post-fertilization zebrafish Assay Score for Edema Malformation, Padilla Lab (AID 2284406)
# In short: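 Edema scored at 6 dpf by two blinded observers under a stereo microscope, in single outbred wild-type larvae exposed from 6-8 hpf in sealed wells (Hanks', 26C, 14:10 h light) and chemical-free after a 5 dpf rinse.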
# [2] = CCTE_Padilla_ZF_Score.Spine: CCTE's 144 Hour Post-fertilization zebrafish Assay Score for Spine Malformation, Padilla Lab (AID 2284407)
# In short: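 Spine malformation scored at 6 dpf by two independent blinded observers under stereomicroscope, after static sealed exposure from 6–8 hpf at 26C in Hanks' solution with rinse on 5 dpf. Positive-direction fit against DMSO control.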
# [3] = CCTE_Padilla_ZF_Score.Swim_bladder: CCTE's 144 Hour Post-fertilization zebrafish Assay Score for Swim Bladder Malformation, Padilla Lab (AID 2284408)
# In short: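 Swim bladder inflation scored at 6 dpf by two blinded observers under a stereo microscope. Exposure ran from 6–8 hpf in sealed wells of 10% Hanks' at 26C, with rinsing at 5 dpf; DMSO served as baseline.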
# [4] = CCTE_Padilla_ZF_Score.Position: CCTE's 144 Hour Post-fertilization zebrafish Assay Score for Position, Padilla Lab (AID 2284409)
# In short: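 Wild-type zebrafish embryos (with chorions) exposed singly from 6–8 hpf in sealed wells of Hanks' solution at 26C, rinsed at 5 dpf. At 6 dpf, blinded assessors scored abnormal water-column position by brightfield stereomicroscopy, relative to DMSO.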
# [5] = CCTE_Padilla_ZF_Score.Living: CCTE's 144 Hour Post-fertilization zebrafish Assay Score for Viability, Padilla Lab (AID 2284410);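 also: larval death at 6 dpf judged by absent heartbeat or coagulation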
# In short: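 Mortality at 6 dpf, judged as absent heartbeat or coagulation by two blinded observers, after sealed static exposure beginning at 6–8 hpf at 26C. Larvae were rinsed free of chemical at 5 dpf, and activity was fitted relative to DMSO.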
# [6] = CCTE_Padilla_ZF_Score.General: CCTE's 144 Hour Post-fertilization zebrafish Assay Score for General Malformation, Padilla Lab (AID 2284411)
# In short: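 Malformation, death and hatching were scored at 6 dpf by two blinded observers under a stereo microscope. Embryos were dosed singly from 6-8 hpf in sealed plates of 10% Hanks' at 26C and rinsed on 5 dpf; DMSO baseline.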
# [7] = CCTE_Padilla_ZF_Score.Tail: CCTE's 144 Hour Post-fertilization zebrafish Assay Score for Tail Malformation, Padilla Lab (AID 2284414)
# In short: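 Tail malformations were scored at 6 dpf by two blinded assessors under a stereo microscope. Chorionated embryos had been exposed from 6-8 hpf in sealed wells of 10% Hanks' at 26 C, then rinsed free of chemical at 5 dpf.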
# [8] = CCTE_Padilla_ZF_Score.Blood_pooling: CCTE's 144 Hour Post-fertilization zebrafish Assay Score for Blood Pooling, Padilla Lab (AID 2284415)
# In short: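 Blood pooling was scored at 6 dpf under a stereo microscope by two blinded assessors, fitted upward against DMSO. Single embryos were dosed at 6–8 hpf in 10% Hanks', kept sealed at 26C (14:10 h cycle) and rinsed at 5 dpf.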
# [9] = CCTE_Padilla_ZF_Score.Any: CCTE's 144 Hour Post-fertilization zebrafish Assay Score for Any Mortality or Malformation, Padilla Lab (AID 2284416)
# In short: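 Wild-type zebrafish embryos with chorions, one per well in 10% Hanks' from 6–8 hpf, dosed in sealed plates at 26 C, 14:10 h light:dark; rinsed at 5 dpf; blinded scoring at 6 dpf for death or malformation, versus DMSO.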
smiles,measurement,setting,value
OCCCC(F)(F)C(F)(F)C(F)(F)C(F)(F)C(F)(F)C(F)(F)C(F)(F)F,AC50,[1],36.4 µM (active)
same,outcome,[2],inactive
same,AC50,[3],88.1 µM (active)
same,outcome,[4],inactive
same,outcome,[5],inactive
same,outcome,[6],inactive
same,outcome,[7],inactive
same,outcome,[8],inactive
same,AC50,[9],38.7 µM (active)
FC(F)(F)C(F)(F)C(F)(F)C(F)(F)C(F)(F)C(F)(F)C(F)(F)I,AC50,[1],10.2 µM (active)
same,AC50,[3],63.8 µM (active)
same,outcome,[4],inactive
same,outcome,[5],inactive
same,outcome,[7],inactive
same,outcome,[8],inactive
same,AC50,[9],12.4 µM (active)
O=C(O)C(F)(F)C(F)(F)C(F)(F)F,outcome,[1],inactive
same,outcome,[3],inactive
same,outcome,[4],inactive
same,outcome,[5],inactive
same,outcome,[6],inactive
same,outcome,[7],inactive
same,outcome,[8],inactive
same,outcome,[9],inactive
O=P(O)(O)OCCC(F)(F)C(F)(F)C(F)(F)C(F)(F)C(F)(F)C(F)(F)F,outcome,[1],inactive
same,outcome,[3],inactive
same,outcome,[4],inactive
same,outcome,[5],inactive
same,outcome,[7],inactive
same,outcome,[8],inactive
same,outcome,[9],inactive
FC(F)(F)C(F)(F)C(F)(F)C(F)(F)CCI,outcome,[1],inactive
same,outcome,[2],inactive
same,outcome,[3],inactive
same,outcome,[4],inactive
same,outcome,[5],inactive
same,outcome,[6],inactive
same,outcome,[7],inactive
same,outcome,[8],inactive
same,outcome,[9],inactive
O=C(O)C(F)(F)C(F)(F)C(F)F,outcome,[1],inactive
same,outcome,[3],inactive
same,outcome,[4],inactive
same,outcome,[5],inactive
same,outcome,[6],inactive
same,outcome,[7],inactive
same,outcome,[8],inactive
same,outcome,[9],inactive
FC(F)(F)C(F)(F)C(F)(F)C(F)(F)C(F)(F)C(F)(F)C(F)(F)Br,outcome,[1],inactive
same,outcome,[3],inactive
same,outcome,[4],inactive
same,outcome,[5],inactive
same,outcome,[6],inactive
same,outcome,[7],inactive
same,outcome,[8],inactive
same,outcome,[9],inactive
O=C(CC(=O)C(F)(F)C(F)(F)F)C(F)(F)F,outcome,[1],inactive
same,outcome,[3],inactive
same,outcome,[4],inactive
same,outcome,[5],inactive
same,outcome,[6],inactive
same,outcome,[7],inactive
same,outcome,[8],inactive
same,outcome,[9],inactive
O=C(O)C(F)(OC(F)(F)C(F)(OC(F)(F)C(F)(OC(F)(F)C(F)(F)C(F)(F)F)C(F)(F)F)C(F)(F)F)C(F)(F)F (stereo not drawn),outcome,[1],inactive
same,outcome,[3],inactive
same,outcome,[4],inactive
same,outcome,[5],inactive
same,outcome,[6],inactive
same,outcome,[7],inactive
same,outcome,[8],inactive
same,outcome,[9],inactive
FC(F)(F)C(F)(F)C(F)(F)C(F)(F)C(F)(F)C(F)(F)CC1CO1 (stereo not drawn),outcome,[1],inactive
same,outcome,[3],inactive
same,outcome,[4],inactive
same,outcome,[5],inactive
same,outcome,[6],inactive
same,outcome,[7],inactive
same,outcome,[8],inactive
same,outcome,[9],inactive
FC(F)(F)C(F)(F)CNCC(F)(F)C(F)(F)F,outcome,[1],inactive
same,AC50,[3],0.00275 µM (active)
same,outcome,[4],inactive
same,outcome,[5],inactive
same,outcome,[6],inactive
same,outcome,[7],inactive
same,outcome,[8],inactive
same,AC50,[9],0.00326 µM (active)
FC(F)(F)C(F)(F)C(F)(F)C(F)(F)C(F)(F)C(F)(F)C(F)(F)C(F)(F)CCS,outcome,[1],inactive
same,outcome,[2],inactive
same,outcome,[3],inactive
same,outcome,[4],inactive
same,outcome,[5],inactive
same,outcome,[6],inactive
same,outcome,[7],inactive
same,outcome,[8],inactive
same,outcome,[9],inactive
OCC(F)(F)C(F)(F)C(F)(F)C(F)(F)C(F)(F)C(F)(F)F,AC50,[1],84.7 µM (active)
same,outcome,[2],inactive
same,outcome,[3],inactive
same,outcome,[4],inactive
same,AC50,[5],88 µM (active)
same,outcome,[7],inactive
same,AC50,[8],93.7 µM (active)
same,AC50,[9],80.5 µM (active)
O=C(O)C(F)(F)C(F)(F)F,outcome,[1],inactive
same,outcome,[3],inactive
same,outcome,[4],inactive
same,outcome,[5],inactive
same,outcome,[6],inactive
same,outcome,[7],inactive
same,outcome,[8],inactive
same,outcome,[9],inactive
O=C(O)C(F)(F)C(F)(F)C(F)(F)C(F)(F)C(F)(F)C(F)(F)C(F)(F)C(F)(F)C(F)(F)C(F)(F)C(F)(F)C(F)(F)F,outcome,[1],inactive
same,outcome,[3],inactive
same,outcome,[4],inactive
same,outcome,[5],inactive
same,outcome,[6],inactive
same,outcome,[7],inactive
same,outcome,[8],inactive
same,outcome,[9],inactive
FC(F)(F)C(F)(F)C(F)(F)N(C(F)(F)C(F)(F)C(F)(F)F)C(F)(F)C(F)(F)C(F)(F)F,outcome,[1],inactive
same,outcome,[2],inactive
same,outcome,[3],inactive
same,outcome,[4],inactive
same,outcome,[5],inactive
same,outcome,[6],inactive
same,outcome,[7],inactive
same,outcome,[8],inactive
same,outcome,[9],inactive
O=S(=O)(O)C(F)(F)C(F)(F)C(F)(F)C(F)(F)C(F)(F)C(F)(F)C(F)(F)F,AC50,[1],25.8 µM (active)
same,outcome,[2],inactive
same,AC50,[3],21.3 µM (active)
same,AC50,[4],22 µM (active)
same,AC50,[5],71 µM (active)
same,AC50,[7],31.2 µM (active)
same,AC50,[8],63.4 µM (active)
same,AC50,[9],21.3 µM (active)
C=CC(=O)OCC(F)(F)C(F)(F)C(F)(F)C(F)(F)COC(=O)C=C,AC50,[1],4.88 µM (active)
same,AC50,[3],4.37 µM (active)
same,outcome,[4],inactive
same,AC50,[5],9.44 µM (active)
same,outcome,[7],inactive
same,outcome,[8],inactive
same,AC50,[9],4.38 µM (active)
FC(F)(I)C(F)(F)C(F)(F)C(F)(F)I,AC50,[1],24.3 µM (active)
same,AC50,[3],27.5 µM (active)
same,outcome,[4],inactive
same,outcome,[5],inactive
same,AC50,[6],24.3 µM (active)
same,AC50,[7],80.4 µM (active)
same,outcome,[8],inactive
same,AC50,[9],16.9 µM (active)
NC(=O)C(F)(F)C(F)(F)C(F)(F)C(F)(F)F,outcome,[1],inactive
same,outcome,[3],inactive
same,outcome,[4],inactive
same,outcome,[5],inactive
same,outcome,[7],inactive
same,outcome,[8],inactive
same,outcome,[9],inactive
C=C(C)C(=O)OCCC(F)(F)C(F)(F)C(F)(F)C(F)(F)C(F)(C(F)(F)F)C(F)(F)F,outcome,[1],inactive
same,outcome,[3],inactive
same,outcome,[4],inactive
same,outcome,[5],inactive
same,outcome,[7],inactive
same,outcome,[8],inactive
same,outcome,[9],inactive
N=C(N)C(F)(F)C(F)(F)C(F)(F)C(F)(F)C(F)(F)C(F)(F)C(F)(F)F,outcome,[1],inactive
same,outcome,[2],inactive
same,outcome,[3],inactive
same,outcome,[4],inactive
same,AC50,[5],22.2 µM (active)
same,outcome,[7],inactive
same,outcome,[8],inactive
same,AC50,[9],22.2 µM (active)
FC(F)(F)C(F)(F)C(F)(F)CI,outcome,[1],inactive
same,outcome,[3],inactive
same,outcome,[4],inactive
same,outcome,[5],inactive
same,outcome,[6],inactive
same,outcome,[7],inactive
same,outcome,[8],inactive
same,outcome,[9],inactive
